Data on 17 compounds can be found in PubChem BioAssay (NCATS).

Results filed as inconclusive are left out. A number with no mark means an inactive call. Calls of active or inactive are those of the source. Calls come from the whole dose curve; as a rule, active = well fitted curve in the direction sought with a large enough effect; inconclusive = small, poorly fitted or top-dose-only effect, or another doubt; inactive = no such curve, though single readings can be large; an effect the other way counts as inactive or inconclusive.

The test system of one assay is Es-2. Kind of assay: Primary qHTS to identify gynecologic anti-cancer compounds using libraries of approved drugs and bioactive compounds (AID 1345084). Note: nearly all actives have a fitted effect of over 55% in size. The following applies: Gynecologic cancer cell panel viability, ATPlite luminescence, 48 h; series mostly up to 57.5 µM. In short, it runs like this:
(§1)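 Five-point cytotoxicity, 48 h drug exposure at 37 C, 5% CO2, on cells seeded 16 h beforehand. ATP content read by ATPlite luminescence.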

The subject of another assay is HeLa. Described as above. The following applies: Gynecologic cancer cell panel viability, ATPlite luminescence, 48 h; series mostly up to 57.5 µM. In short, it runs like this: as §1
The subject of a further assay is Hek293T. The description is as above. The following applies: Gynecologic cancer cell panel viability, ATPlite luminescence, 48 h, control line for the selectivity index; series mostly up to 57.5 µM. In short, it runs like this:
as §1

In another assay the test system is JEG-3. Described as above. The following applies: Gynecologic cancer cell panel viability, ATPlite luminescence, 48 h; series mostly up to 57.5 µM. Summed up:
as §1

A further assay has as its system OV90. The assay is described as above. The following applies: Gynecologic cancer cell panel viability, ATPlite luminescence, 48 h; series mostly up to 57.5 µM. In short, it runs like this:
as §1

The test system of another assay is PA-1. Described as above. The following applies: Gynecologic cancer cell panel viability, ATPlite luminescence, 48 h; series mostly up to 57.5 µM. Summed up: as §1
Another assay deals with SKOV3. The description is as above. The following applies: Gynecologic cancer cell panel viability, ATPlite luminescence, 48 h; series mostly up to 57.5 µM. In short, it runs like this: as §1
Another assay has as its system Tov-21-G. Described as above. The following applies: Gynecologic cancer cell panel viability, ATPlite luminescence, 48 h; series mostly up to 57.5 µM. In short, it runs like this:
as §1

Another assay deals with Tov112D. The description is as above. The following applies: Gynecologic cancer cell panel viability, ATPlite luminescence, 48 h; series mostly up to 57.5 µM. In short, it runs like this: as §1
Assay [1] is described as follows: Drug repurposing screens with cells derived from glioblastoma tumor samples (AID 1345199). Note: nearly all actives have a fitted effect of over 40% in size. Note: potency is the fitted concentration of half-maximal effect. The following applies: GBM patient neurospheres viability, ATP luminescence, 48 h. Summed up:
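Four patient lines of CD133+ GBM neurospheres were screened at several concentrations; hits were retested in those lines plus three slower-growing GBM lines, using 48-hour treatment and ATP-based viability.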

Setting [2] is: at 45.9 µM (top of the series), tumour line B.
[3] abbreviates: at 45.9 µM (top of the series), tumour line D.
[4] abbreviates: at 46.1 µM (top of the series), tumour line C.
[5] abbreviates: at 46 µM (top of the series), tumour line A.
The mark [6] stands for this setting: at 20 µM (top of the series), tumour line C.
The mark [7] stands for this setting: at 21.2 µM (top of the series), tumour line B.
Setting [8] is: at 21.2 µM (top of the series), tumour line D.
% is set by controls: 0 for no effect and ±100 for the full control effect.

`C[C@@H]1C[C@H]2[C@@H]3C[C@H](F)C4=CC(=O)C(Cl)=C[C@]4(C)[C@@]3(F)[C@@H](O)C[C@]2(C)[C@@]1(O)C(=O)CO`: the Potency result with Es-2, in the assay with HeLa, in the assay with Hek293T, in the assay with JEG-3, with OV90 and in the assay with PA-1 was “inactive” each time. Besides, the Potency entry in the assay on SKOV3, in the assay on Tov-21-G and in the assay with Tov112D was “inactive” each time. Besides, the activity, negative = cell killing in assay [1] (setting [2]) is -15.9%; in assay [1] (setting [3]) it was -23.3%; in [1] (setting [4]) it was -24.8%.
On to `CCOC(=O)/C=C(C)/C=C/C=C(C)/C=C/c1c(C)cc(OC)c(C)c1C`, for which the Potency result in the assay on Es-2, in the assay with HeLa, in the assay on Hek293T, in the assay with JEG-3, with OV90 and in the assay on PA-1 was “inactive” each time. Further, the Potency result in the assay on SKOV3, in the assay on Tov-21-G and with Tov112D was “inactive” each time.
Take `CCCCc1nc(Cl)c(CO)n1Cc1ccc(-c2ccccc2-c2nn[nH]n2)cc1`: the Potency entry with Es-2, in the assay on HeLa, with Hek293T, in the assay on JEG-3, in the assay on OV90 and in the assay on PA-1 was “inactive” in each case. Also, the Potency entry in the assay on SKOV3, with Tov-21-G and in the assay on Tov112D was “inactive” each time. Further, the activity, negative = cell killing in assay [1] (setting [2]) was -2.59%; in assay [1] (setting [3]) it was -10.9%; in assay [1] (setting [4]), -14.8%.
For the compound `Cc1cc2c(cc1CC(=O)c1sccc1S(=O)(=O)Nc1onc(C)c1Cl)OCO2`, the Potency entry in the assay with Es-2, in the assay on HeLa, with Hek293T, in the assay on JEG-3, in the assay on OV90 and in the assay with PA-1 was “inactive” in each case. The Potency result in the assay with SKOV3, with Tov-21-G and with Tov112D was “inactive” each time.
For `CN1C(CCl)Nc2cc(Cl)c(S(N)(=O)=O)cc2S1(=O)=O` (stereo not drawn), the Potency result with Es-2, with HeLa, in the assay with Hek293T, with JEG-3, in the assay with OV90 and in the assay with PA-1 was “inactive” each time. Besides, the Potency entry with SKOV3, with Tov-21-G and in the assay on Tov112D was “inactive” each time. The activity, negative = cell killing is -5.52% in assay [1] (setting [2]), -2.64% in assay [1] (setting [3]) and -28.6% in [1] (setting [4]).
Regarding `C[C@H](CCC(=O)O)[C@H]1CC[C@H]2[C@@H]3C(=O)C[C@@H]4CC(=O)CC[C@]4(C)[C@H]3CC(=O)[C@]12C`, the Potency entry in the assay on Es-2, in the assay on HeLa, in the assay on Hek293T, in the assay with JEG-3, with OV90 and in the assay with PA-1 was “inactive” in each case. Also, the Potency result with SKOV3, in the assay on Tov-21-G and in the assay on Tov112D was “inactive” throughout. Also, the activity, negative = cell killing in [1] (setting [2]) was -0.788%; in assay [1] (setting [3]), -14.6%; in assay [1] (setting [5]) it was -2.78%; in [1] (setting [4]), 3.71%.
As for `CC(=O)N/N=C/c1ccc([N+](=O)[O-])o1`, the Potency entry in the assay on Es-2, in the assay on HeLa, with Hek293T, with JEG-3, in the assay with OV90 and in the assay on PA-1 was “inactive” in each case. In addition, the Potency entry in the assay with SKOV3, with Tov-21-G and in the assay with Tov112D was “inactive” throughout.
Consider `COc1cc2c(cc1OC)[C@@H]1CC(=O)[C@@H](CC(C)C)CN1CC2`, for which the Potency result in the assay with Es-2, in the assay on HeLa, in the assay on Hek293T, in the assay on JEG-3, in the assay with OV90 and in the assay with PA-1 was “inactive” each time. Besides, the Potency result in the assay with SKOV3, in the assay on Tov-21-G and in the assay on Tov112D was “inactive” each time. Moreover, in assay [1] (setting [4]), the activity, negative = cell killing is 1.4%. Also, the Potency in [1] (tumour line A) is 28.2 µM (active).
For `NC(=O)C(=O)N/N=C/c1ccc([N+](=O)[O-])o1`, the Potency result in the assay on Es-2, in the assay on HeLa, with Hek293T, with JEG-3, in the assay with OV90 and with PA-1 was “inactive” each time. Moreover, the Potency result with SKOV3, in the assay with Tov-21-G and with Tov112D was “inactive” in each case. In assay [1] (setting [4]), the activity, negative = cell killing was 10.3%. For the same compound, the Potency in assay [1] (tumour line A) is 35.5 µM (active).
Regarding `CCOC(=O)OC(C)OC1=C(C(=O)Nc2ccccn2)N(C)S(=O)(=O)c2ccccc21` (stereo not drawn), the Potency result in the assay on Es-2, with HeLa, in the assay on Hek293T, in the assay on JEG-3, in the assay with OV90 and in the assay with PA-1 was “inactive” each time. For the same compound, the Potency entry with SKOV3, with Tov-21-G and in the assay on Tov112D was “inactive” in each case. Moreover, the figures for the activity, negative = cell killing in assay [1] (setting [2]), in assay [1] (setting [3]) and in assay [1] (setting [4]) were -23.8%, -1.93% and 20.6%, respectively.
On to `CC(=O)CC(c1ccc([N+](=O)[O-])cc1)c1c(O)c2ccccc2oc1=O` (stereo not drawn), for which the Potency entry with Es-2, in the assay on HeLa, in the assay with Hek293T, with JEG-3, in the assay with OV90 and in the assay on PA-1 was “inactive” each time. Besides, the Potency result in the assay on SKOV3, in the assay with Tov-21-G and in the assay with Tov112D was “inactive” throughout. For the same compound, the activity, negative = cell killing in assay [1] (setting [6]) was 0.914%; in assay [1] (setting [7]) it was -11%; in [1] (setting [8]) it was -16.8%.
On to `Oc1ccc(Cl)c2cccnc12`, for which the Potency result in the assay on Es-2, in the assay on HeLa, in the assay on Hek293T, in the assay on JEG-3, with OV90 and in the assay on PA-1 was “inactive” each time. Further, the Potency result in the assay with SKOV3, in the assay with Tov-21-G and in the assay on Tov112D was “inactive” each time. In addition, the activity, negative = cell killing in assay [1] (setting [4]) is -0.921%.
`COC(=O)C1=C(C)NC(C)=C(C(=O)O[C@@H]2CCCN(Cc3ccccc3)C2)[C@@H]1c1cccc([N+](=O)[O-])c1`: the Potency result with Es-2, in the assay on HeLa, with Hek293T, in the assay on JEG-3, with OV90 and in the assay on PA-1 was “inactive” each time. Also, the Potency entry in the assay on SKOV3, with Tov-21-G and in the assay on Tov112D was “inactive” in each case.
As to `CC[C@@H](CO)NCCN[C@@H](CC)CO`, the Potency entry with Es-2, in the assay with HeLa, with Hek293T, in the assay with JEG-3, in the assay on OV90 and with PA-1 was “inactive” in each case. The Potency result in the assay on SKOV3, in the assay with Tov-21-G and in the assay with Tov112D was “inactive” in each case. Further, the activity, negative = cell killing in [1] (setting [6]) was 12.9%; in assay [1] (setting [7]), 2%; in assay [1] (setting [8]), -7.59%; in assay [1] (at 21.3 µM (top of the series), tumour line A), -22%.
In the case of `CCOc1ccc(NC(=O)CC(C)O)cc1` (stereo not drawn), the Potency result in the assay on Es-2, with HeLa, in the assay with Hek293T, in the assay with JEG-3, with OV90 and in the assay on PA-1 was “inactive” each time. Moreover, the Potency entry in the assay on SKOV3, in the assay with Tov-21-G and in the assay on Tov112D was “inactive” throughout. The activity, negative = cell killing in [1] (setting [2]) was -5.84%; in assay [1] (setting [3]) it was -16.9%; in assay [1] (setting [5]), -20.2%; in [1] (setting [4]), -0.587%.
As to `OC[C@H]1O[C@H](O[C@]2(CCl)O[C@H](CCl)[C@@H](O)[C@@H]2O)[C@H](O)[C@@H](O)[C@H]1Cl`, the Potency entry in the assay on Es-2, with HeLa, in the assay with Hek293T, in the assay on JEG-3, in the assay on OV90 and in the assay with PA-1 was “inactive” in each case. For the same compound, the Potency result with SKOV3, with Tov-21-G and in the assay on Tov112D was “inactive” in each case.
`C=C1C[C@H]2[C@@H]3C=C(C)C4=CC(=O)CC[C@]4(C)[C@H]3CC[C@]2(C)[C@@]1(OC(C)=O)C(C)=O`: the Potency entry in the assay with Es-2, with HeLa, in the assay on Hek293T, in the assay with JEG-3, in the assay with OV90 and in the assay with PA-1 was “inactive” each time. Also, the Potency result in the assay on SKOV3, in the assay with Tov-21-G and with Tov112D was “inactive” each time. Further, the results for the activity, negative = cell killing in assay [1] (setting [2]), in assay [1] (setting [3]) and in assay [1] (setting [4]) were -28.2%, -24.4% and -11.9%, respectively.
